In the library only some 6.5% were active in any assay of this set; here they are far more common.
HT1080-NT tox = qHTS for induction of synthetic lethality in tumor cells producing 2HG: qHTS for the HT-1080-NT fibrosarcoma cell line; AID 686970, 2013; Potency, µM (titrated, usually from 46.1 µM), for inactives: top-dose activity, negative = less viability, most hits filed as cytotoxic; HT-1080-NT fibrosarcoma viability, CellTiter-Glo ATP luminescence, 48 h; 360,000 compounds, 1.6% hits;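 note: NT is the 2HG producing partner of a matched IDH1 knockdown line; potency is the fitted concentration of half-maximal effect; 0% = DMSO-treated cells and -100% = media-only wells without cells; nearly all actives have a fitted effect of over 55% in size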
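Toxicity toward the 2HG-producing NT line was scored as %Activity, normalised to DMSO and no-cell wells, from CellTiter-Glo luminescence after 48 hours' treatment.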
TGFb SMAD3 inh = qHTS for Inhibitors of TGF-b; Potency, µM (top dose mostly 46.1 µM), inactives show at the highest dose activity, negative = inhibition, most hits filed as inhibitors; HepG2 CAGA-GFP TGF-b/SMAD3 reporter, GFP fluorescence, 18 h; TGF-beta stimulated, 500 pg/mL final; 410,000 compounds, 1.2% hits; AID 588855, 2011; note: potency is the fitted concentration of half-maximal effect; % is set by controls: 0 for no effect and ±100 for the full control effect; nearly all actives have a fitted effect of over 65% in size
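HEPG2 CAGA-GFP cells (1000/well, DMEM with 1% FBS) were pre-incubated 2 h at 37 degrees C, given compound by pin tool, then stimulated with TGF-beta at 500 pg/mL final for 18 h before per-cell GFP fluorescence imaging.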
HT1080 IDH1KD tx = qHTS for induction of synthetic lethality in tumor cells producing 2HG: qHTS for the HT-1080-IDH1KD cell line; HT-1080 IDH1 knockdown viability, ATP luminescence, 48 h; 360,000 compounds, 2% hits; Potency, µM (doses to about 46.1 µM), for the others: top-dose activity, negative = toxicity, actives largely listed as cytotoxic;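 note: potency is the fitted concentration of half-maximal effect; 0% = DMSO wells and -100% = cell-free medium wells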
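Luminescent ATP read-out (CellTiter-Glo, 10 min at room temperature) after 48 h compound exposure at 37 °C gave viability of IDH1-knockdown HT-1080 cells. Activity was normalised to DMSO and cell-free wells, then fitted as concentration-response curves.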
Giardia kill = Small Molecules that selectively kill Giardia lamblia: qHTS; Giardia lamblia trophozoite viability; activity change, % at 7.66 µM, hits read low; 340,000 compounds, 0.15% hits; AID 540267, 2011; in the data active = activity change below about -80%; inconclusive = between about -30% and that limit;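 note: parasites exposed to compound for two days anaerobically before the ATP read; % is set by controls: 0 for no effect and ±100 for the full control effect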
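Trophozoite viability was measured as ATP-dependent luminescence, read 15-30 min after reagent addition. Before that, parasites at 100 cells/well were exposed to compounds for 48 h, anaerobically, at 37 deg C.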
IL-1B inflam inh = qHTS for Inhibitors of Inflammasome Signaling: IL-1-beta AlphaLISA Primary Screen. THP-1 LPS/ATP IL-1B secretion, AlphaLISA, 16 h; stronger effect = lower value. activity change, % at 57.5 µM. 360,000 compounds, 4.7% hits. AID 743279, 2014; in the data active = activity change below about -50%; inconclusive = mostly about -30% to -49%; note: % is set by controls: 0 for no effect and ±100 for the full control effect
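THP-1 cells pretreated 1 hr with compounds (up to 57.5 uM final), then stimulated with LPS (250 ng/mL final) plus ATP (1.25 mM final); secreted IL-1B measured by AlphaLISA after 16 hr, decreased signal indicating inhibition.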
HepG2 viability = qHTS for Inhibitors of TGF-b: Cytotox Counterscreen; HepG2 CAGA-GFP viability, ATP luminescence, 18 h; Potency, µM (series often up to 46.1 µM), without a hit: top-dose activity change, negative = cytotoxicity, actives largely listed as cytotoxic; 410,000 compounds, 0.76% hits; note: potency is the fitted concentration of half-maximal effect
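CellTiter-Glo luminescence gave cytotoxicity after 18 hours at 37 degrees C. The cells were HepG2 CAGA-GFP in 1% FBS DMEM, stimulated with 500 pg/mL TGF-beta after compound addition. %Activity was normalised to no-cell wells (complete cell-killing) and DMSO (no toxicity), and curves were fitted and classified.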
Active calls of the source: *; i = inactive; ? = inconclusive; . = not tested or not shown; ! = repeats disagree; [ ] = dose if it differs, or a comment. Unless noted, calls come from the whole dose curve; as a rule, active = well fitted curve in the direction sought with a large enough effect; inconclusive = small, poorly fitted or top-dose-only effect, or another doubt; inactive = no such curve, though single readings can be large; an effect the other way counts as inactive or inconclusive.

SMILES	HT1080-NT tox	TGFb SMAD3 inh	HT1080 IDH1KD tx	Giardia kill	IL-1B inflam inh	HepG2 viability
CC1=C(C(=O)Nc2ccccc2F)C(c2ccsc2)C2=C(CC(C)(C)CC2=O)N1 (stereo not drawn)	?	-26.8%	?	?	41.4	-32.2%
Cn1cccc1-c1cc(C(=O)N/N=C/c2ccc(Cl)cc2)[nH]n1	?	0.7%	?	0.4	-18.8	-4.8%
COc1ccc(-c2n[nH]c(C)c2-c2ccc(Cl)cc2)c(O)c1OC	-24.6%	-7.3%	?	7.0	-14.1	17.8µM*
COc1cc(/C=C(/C(=O)c2cccs2)c2nc3ccccc3[nH]2)cc(OC)c1O	?	?	?	-3.4	-97.5*	12.6µM*
N=c1c2c(n(Cc3ccc(Br)cc3)c3c1CCC3)CCCC2	20.6µM*	?	18.4µM*	6.6	-81.1*	-17.2%
CC(C)Nc1nc(NCCO)nc2ccccc12	7.3%	.	0.5%	.	87.8	.
O=C1CCCN1c1ccc(S(=O)(=O)NCCOc2ccccc2)cc1	-8.6%	-7.7%	-26.3%	-28.2	0.0	-14.8%
CC(C)CC1C(=O)N(Cc2cn(CCC3OCCO3)nn2)CCS(=O)(=O)N1Cc1ccc(-c2cccc(CO)c2)cc1 (stereo not drawn)	11.5%	0.1%	4.8%	.	-11.0	-24.3%
O=C(Nc1ccc(Oc2ccccc2)cc1)c1csc([C@@H]2O[C@H](CO)[C@@H](O)[C@H]2O)n1	?	2.8%	7.31µM*	.	70.8	4.1%
NNc1nc(-c2ccccc2)c2cc(Br)ccc2n1	-19.1%	4.4%	?	-9.5	-10.2	-16.9%
O=C1/C(=C\c2cccs2)N=C(c2cccs2)N1Nc1ccccc1	-29.1%	-19.8%	-15.5%	-1.9	-60.9*	-23.7%
O=C1OC(c2ccccc2)(c2ccc3cc(O)ccc3c2)c2ccccc21 (stereo not drawn)	13µM*	?	25.9µM*	5.8	?	-182.5%
Cc1cc(C)n(CC(C)C(=O)O)n1 (stereo not drawn)	21.4%	-21.4%	11.5%	-2.3	-78.9*	-0.5%
COc1cc(OC)c(C2=NOC(C(=O)NCc3cccs3)C2)cc1Cl (stereo not drawn)	4.11µM*	-7.1%	4.61µM*	-14.7	12.9	14.6%
CCCCOCCCNC(=O)C[C@@H]1C[C@@]2(C(=O)OC)CC(C)(C)CC=C2N(Cc2cccc3ccccc23)C1=O	?	.	20.6µM*	.	-5.1	.
CC(C)(C)[C@@H]1CCC(=O)N(CC[C@H](Sc2ccccc2)c2ccccc2)CC1	-17.8%	?	-27.4%	-12.4	?	-60.3%
COc1cc(C(=O)NC2CCCc3ccccc32)cc(OC)c1C (stereo not drawn)	-29.9%	-10.3%	-20.9%	0.7	43.6	9.0%
COc1ccc2nc(NC(=O)C3=NN(c4ccccc4)C(=O)CC3)sc2c1	-12.3%	-0.5%	-0.5%	13.5	11.0	-5.6%
CCOC(=O)CNc1nc(Cl)nc(N2CCCCC2)n1	4.8%	3.2%	3.7%	3.0	3.4	25.0%
CN(CC/C=C1/c2ccccc2CSc2ccccc21)CCCO	-4.1%	-3.8%	-18.2%	-8.0	-57.7*	-11.2%
CCC(C)OC(=O)c1[nH]c2c(c1C)C(=O)CC(c1ccc(N(C)C)cc1)C2 (stereo not drawn)	?	-24.9%	23.1µM*	-18.7	8.1	-15.5%
O=c1oc2c(F)cc(F)cc2cc1S(=O)(=O)c1ccc(F)cc1	.	.	.	.	.	-4.4%
CCc1nnc(SCC(=O)Nc2ccccc2)nc1CC	12.2%	-31.4%	-2.8%	0.2	12.2	7.7%
Cc1ccc(C(=O)NNC(=O)CCCN2C(=O)/C(=C/c3ccccc3Cl)SC2=S)cc1	2.4%	0.6%	2.7%	-11.2	-106.9*	-2.0%
O=C(Cc1ccc([N+](=O)[O-])cc1)N/N=C/c1ccc([N+](=O)[O-])o1	?	15.8µM*	?	-88.9*	10.9	-114.5%
SMILES	HT1080-NT tox	TGFb SMAD3 inh	HT1080 IDH1KD tx	Giardia kill	IL-1B inflam inh	HepG2 viability
O=C(Nc1sc2c(c1C(=O)NCc1cccnc1)CCCC2)c1ccco1	-23.0%	-0.3%	-12.3%	18.4	-68.0*	-23.0%
CCCCn1nc(NC(=O)c2cccc(Cl)c2)c2cc3ccc(C)cc3nc21	.	27.6%	.	.	.	1.4%
N#CC1=C(N)C2=CCCC[C@H]2[C@H](c2cccc(F)c2)C1(C#N)C#N	?	?	16.4µM*	-8.7	-94.4*	1.0%
O=C(CCN1CCN(C/C=C/c2ccccc2)CC1)Nc1ccc(Cl)cc1	0.9%	7.7%	1.6%	-5.7	i	-5.7%
O=C(NCc1cccnc1)/C(=C/c1ccc(-c2ccc(Cl)cc2)o1)S(=O)(=O)c1ccccc1	6.31µM*	?	5.62µM*	-3.9	-105.8*	4.47µM*
CC(=O)Nc1ccc(NC(=O)COc2c(C)cc(Br)cc2C)cc1	-8.7%	-24.2%	-7.7%	-7.4	10.7	-30.1%
COc1cccc(CN(CC(=O)NCc2ccco2)C(=O)CNS(=O)(=O)c2ccccc2)c1	3.5%	?	-0.4%	1.3	5.7	-36.5%
COc1cc(C(=O)N(CCc2ccccc2)C2=CC3CCC(C2)N3C)cc(OC)c1OC (stereo not drawn)	?	7.9%	16.8%	-14.4	29.3	-1.6%
CC(C)(C)c1ccc(S(=O)(=O)N2CCC(c3ccncc3)CC2)cc1	.	2.82µM*	.	.	.	-69.2%
NC(=O)C1CCN(C(=O)CN(c2ccc3c(c2)OCCO3)S(=O)(=O)c2ccccc2)CC1	-5.5%	-0.5%	-4.6%	1.0	-9.4	-9.9%
COc1ccc(/C=C2/SC(=O)N(CC(O)Cn3c4ccccc4c4ccccc43)C2=O)cc1 (stereo not drawn)	-10.5%	10.9%	-0.4%	2.2	10.4	-3.1%
Brc1ccccc1OCCNCc1ccccc1	0.1%	?	-2.8%	4.0	-80.5*	-19.8%
O=C(NCCN1CCNC1=O)c1ccc2sc([C@H]3C[C@H](O)[C@@H](CO)O3)nc2c1	1.2%	17.5%	17.4%	.	-86.2*	4.8%
C/C(=N\O)c1cc(Cl)cc(Cl)c1O	?	-11.5%	-27.5%	-11.3	-82.6*	-0.4%
CC(=O)C1=C(c2ccc(Cl)c(Cl)c2)N(C(C)=O)n2c(C)nnc2S1	.	?	.	.	.	7.94µM*
COc1cc(NC(=O)c2ccc(C(C)(C)C)cc2)c(OC)cc1NC(=O)CN1CCCCC1	0.3%	-18.8%	-2.5%	21.2	-23.5	0.0%
Cn1c(=O)c([N+](=O)[O-])c(Cl)c2ccccc21	5.8µM*	?	5.8µM*	2.4	-100.7*	-64.4%
Fc1ccc(-c2cc(C(F)(F)F)n3ncnc3n2)cc1	0.8%	-26.3%	-5.7%	2.1	-14.9	-24.9%
CC[C@]12c3[nH]c4cc(CCC(=O)N(C)C)ccc4c3CCN1C(=O)[C@@H](CC(=O)NC/C=C(\C)CCC=C(C)C)C[C@@H]2C(=O)N1CCN(C(=O)C2CC2)CC1	0.3%	?	-15.6%	-4.7	-17.9	-17.4%

Bioassay records as filed in PubChem.
